Source: PubChem BioAssay
Values without a mark were called inactive. How the calls were made is not given here.

test system: Aerobactin synthetase IucA (Klebsiella pneumoniae, hypervirulent); test: IucA enzyme inhibition, biochemical, LOPAC library, absorbance readout (AID 1346212); details: IucA enzyme assay, absorbance (OD) readout; active compounds read low;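 tested at 8 µM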;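 further: 100% = no compound wells and 0% = no enzyme wells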

SMILES	remaining activity [%]
O=C(NCC1CCCCN1)c1cc(OCC(F)(F)F)ccc1OCC(F)(F)F (stereo not given)	91.1
Cc1ccccc1/C=C/C1=NCCN1	120
NC1=NCC2c3ccccc3Cc3ccccc3N12 (stereo not given)	91.6
C[C@H](O)C(=O)C1=Nc2c(nc(N)[nH]c2=O)NC1	109
O=C(O)CP(=O)(O)O	89.1
C[C@@H]1O[C@@H](O[C@H]2C[C@@H](O)[C@]3(CO)[C@H]4[C@H](O)C[C@]5(C)[C@@H](C6COC(=O)C6)CC[C@]5(O)[C@@H]4CC[C@]3(O)C2)[C@H](O)[C@H](O)[C@H]1O (stereo not given in full)	97.8
O=C(N[C@@H](Cc1ccccc1)C(=O)CCl)OCc1ccccc1	111
CN1C2CCC1CC(NC(=O)c1nn(C)c3ccccc13)C2 (stereo not given)	107
O=c1ccc2c(OCCCCc3ccccc3)c3ccoc3cc2o1	123
COCCOC(=O)C1=C(C)NC(C)=C(C(=O)OC/C=C/c2ccccc2)C1c1cccc([N+](=O)[O-])c1 (stereo not given)	99.8
Oc1ccc(C2CNCc3sccc32)cc1O (stereo not given)	99.3
O=C(O)/C=C1\CCCc2ccccc2C1O (stereo not given)	119
COc1ccc(CCN(C)CCc2ccc(OC)c(OC)c2)cc1OC	122
CC(C)(C=O)Cc1cc(C(C)(C)C)c(O)c(C(C)(C)C)c1	115
Cc1nc2c(OCc3ccccc3)cccn2c1CC#N	126
OC[C@H]1NC[C@H](O)[C@@H](O)[C@@H]1O	100
O=C1Nc2ccc(I)cc2/C1=C/c1cc(Br)c(O)c(Br)c1	113
C[N+](C)(C)CCOP(=O)(O)OP(=O)([O-])OC[C@H]1O[C@@H](n2ccc(N)nc2=O)[C@H](O)[C@@H]1O	115
O=c1cc(N2CCOCC2)oc2c(-c3ccccc3)cccc12	110
O=[N+]([O-])c1ccc(-c2nc(-c3ccc(F)cc3)c(-c3ccncc3)[nH]2)cc1	95.7

SMILES	remaining activity [%]
NCC(O)C1CCCCCCC1 (stereo not given)	92.7
COc1ccccc1N1CCN(CCN(C(=O)C2CCCCC2)c2ccccn2)CC1	119
CN(C)C/C=C(/c1ccc(Br)cc1)c1cccnc1	107
CC[C@]1(O)C[C@H]2CN(CCc3c([nH]c4ccccc34)[C@@](C(=O)OC)(c3cc4c(cc3OC)N(C=O)[C@H]3[C@@](O)(C(=O)OC)[C@H](OC(C)=O)[C@]5(CC)C=CCN6CC[C@]43[C@@H]65)C2)C1	109
O=C(O)[C@@H]1C[C@@H](C(=O)O)N1	115
O=C[C@H](Cl)[C@@H](O)[C@H](O)[C@H](O)CO	101
CC(C)N(CCC(=O)c1ccc2ccccc2c1)Cc1ccccc1	112
COC(=O)[C@@H]1[C@H]2C[C@H]3c4[nH]c5ccccc5c4CCN3C[C@@H]2CC[C@@H]1O	124
COc1ccccc1N1CCN(CCCCNC(=O)c2ccc3ccccc3c2)CC1	118
COC(=O)C(N)Cc1ccc(Cl)cc1 (stereo not given)	91.4
CC(C)C[C@H](NP(=O)(O)O[C@@H]1O[C@@H](C)[C@H](O)[C@@H](O)[C@H]1O)C(=O)N[C@@H](Cc1c[nH]c2ccccc12)C(=O)O	89.8
c1ccc(C2CN3CCSC3=N2)cc1 (stereo not given)	92.5
Nc1nc2c(nc(Br)n2C2OC3COP(=O)(O)O[C@@H]3C2O)c(=O)[nH]1 (stereo not given in full)	111
COc1ccc([C@@H]2Sc3ccccc3N(CCN(C)C)C(=O)[C@@H]2OC(C)=O)cc1	109
Cc1cccc(C)c1NC(=O)C[N+](C)(C)C	116
CC(=O)N[C@H](C(=O)O)C(C)(C)SN=O	117
CSc1ccc(C(=O)c2[nH]c(=O)[nH]c2C)cc1	118
COc1ccccc1N1CCN(CCN(C(=O)c2ccc(F)cc2)c2ccccn2)CC1	117
O=C(O)c1ccccc1Nc1cccc(OCc2ccc3ccccc3n2)c1	125
C#Cc1ccc2c(c1)C(=O)N(C)Cc1c(C(=O)OCCCc3nc(C(=O)O)c4n3-c3ccc(C#C)cc3C(=O)N(C)C4)ncn1-2	97.1
